Assay outcomes (PubChem BioAssay)
ssDAF-12 act – S. stercoralis DAF-12 activation, primary screen; HEK293 ssDAF-12/GRIP1 lit1-tk-luc reporter, luminescence; % of 3 µM dafachronic acid response; AID 652126; activation, % at 6.8 µM; 370,000 tested, 1% active;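 active = activation above the mean over all tested compounds plus 3 SD, cut at about 0.9% in these data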;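 note: 0% = DMSO-only wells and 100% = 3 µM delta7-dafachronic acid wells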
hcDAF12 agonist – activators of H. contortus DAF-12 nuclear receptor | HEK293 hcDAF-12 lit1-tk-luc reporter, luminescence; 0% DMSO, 100% Δ7-dafachronic acid | activation, % at 6.8 µM | 370,000 tested, 1.4% active | AID 652067;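 active = activation above the mean of all tested compounds plus 3 SD, cut at about 5.5% in these data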;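 note: 100% = response to 3 µM Δ7-dafachronic acid high control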
PolyA inhibitor – blocks polyadenylation in yeast reporter cells | S. cerevisiae SKY197-pL101 polyadenylation reporter, beta-gal luminescence; efflux-impaired pdr1/pdr3 knockout yeast; score 100 = 6 SD above DMSO | 300,000 tested, 0.02% active | activity score, % at 12 µM;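 active = lowest replicate activity score at least 50, where 100 means six control SD above control mean; inconclusive = lowest score under 50 but half or more replicates reach 50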;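 note: yeast exposed to compound for 9 h at 30 °C; higher score means more reporter readthrough which indicates perturbed polyadenylation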
hgDAF-12 ag – activates the H. glycines DAF-12 receptor ligand-binding domain; HEK293 GAL4-hgDAF12 UAS-luciferase reporter, agonist luminescence; normalized to butyrate control; 370,000 tested, 1.8% active; activation, % at 6.8 µM; AID 687014;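 active = activation above a cutoff set at the mean of all screened compounds plus 3 SD, cut at about 10% in these data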;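 note: 0% = DMSO wells and 100% = sodium butyrate wells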
DAX1 inh-1 – inhibitors of DAX1 repression of SF-1 activated StAR promoter; 370,000 tested, 1.1% active; AID 652010; HEK293T StAR-luciferase reporter, SF-1/DAX-1 repression relief; inhibition, % at 6.8 µM;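 active = inhibition above the mean over all tested compounds plus 3 SD, cut at about 3.6% in these data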;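 note: 0% = DAX-1 cells with DMSO and 100% = cells lacking DAX-1 with DMSO; higher inhibition means more luminescence from relief of DAX-1 repression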
DAX1 inh-2 – inhibitors of human orphan nuclear receptor DAX1 (NR0B1); P51843; HEK293 Gal4-DAX1 luciferase reporter, luminescence; inhibition, % at 6.75 µM; 340,000 tested, 0.99% active;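 active = inhibition above the mean over all tested compounds plus 3 SD, cut at about 4.2% in these data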;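 note: 0% = DAX1-transfected cells with DMSO and 100% = empty-vector control cells with DMSO; inhibition shows as a rise in luminescence from relieved DAX1 repression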
Target sequence (P51843 207-470 limits assumed): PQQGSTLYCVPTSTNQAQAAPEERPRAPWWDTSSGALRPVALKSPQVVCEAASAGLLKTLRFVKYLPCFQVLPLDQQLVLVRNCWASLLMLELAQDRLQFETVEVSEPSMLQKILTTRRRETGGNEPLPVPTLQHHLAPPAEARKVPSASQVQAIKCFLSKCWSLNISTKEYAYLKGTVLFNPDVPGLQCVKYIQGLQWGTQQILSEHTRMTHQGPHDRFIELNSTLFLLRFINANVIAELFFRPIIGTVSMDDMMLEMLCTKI
* hit, by the source's call; u = inconclusive; x = no result shown. Most compounds without a hit are left out; they make up all but 4.1% or so of the library.

SMILES	ssDAF-12 act	hcDAF12 agonist	PolyA inhibitor	hgDAF-12 ag	DAX1 inh-1	DAX1 inh-2
CCC(=O)Nc1ccc(NC(=O)c2ccccn2)cn1	-0.3	3.9	-2.2	12.0*	2.0	-0.7
CCCCOCCCNC(=O)C[C@H]1C[C@@]2(C(=O)OC)C(=C[C@H](C(C)C)O[C@@H]2C2CC2)N(Cc2cccc3ccccc23)C1=O	-1.4	-2.9	x	1.3	-0.3	x
O=C(NCCc1c[nH]c2ccccc12)OCc1cn(-c2ccc(F)cc2F)nn1	-0.8	-2.0	x	1.5	-1.3	x
COc1ccc(C2=Nc3ccccc3N(C(=O)Cc3cc(OC)cc(OC)c3)C2C(=O)NC(C)(C)C)cc1 (stereo not drawn)	-1.0	-1.3	x	-2.9	-0.8	x
O=C1OC(Cc2ccccn2)C(O)=C1C1=NCCCCN1 (stereo not drawn)	-0.6	3.8	5.7	13.2*	2.3	5.3*
COc1ccccc1Cc1c(-c2cccc(Cl)c2)nc2c3ccccc3ccn12	0.1	2.2	x	5.3	1.7	x
CC(C)(C)SCCNC(=O)/C=C/c1ccccc1	-0.8	0.4	-3.8	2.3	0.6	x
CCc1ccc(NC(=O)c2cc(CC(C)C)on2)cc1	-0.3	2.5	4.2	8.4	1.5	5.1*
COc1ccc(C(=O)NCC(=O)Nc2ccc(-c3ccccc3)cc2)cc1	-1.1	1.7	9.0	-1.0	0.4	1.4
O=C(Nc1ccc(F)cc1)OCc1cn(Cc2ccccc2)nn1	-0.3	-0.8	x	-1.6	-1.0	x
CC(C)c1ccc(C(=O)NN2C(=O)C3CCCCC3C2=O)cc1 (stereo not drawn)	-1.1	5.5	-0.1	10.8*	3.8*	2.1
COc1ccc(Cl)cc1NC(=O)COC(=O)C1COc2ccccc2O1 (stereo not drawn)	1.0*	5.5	x	1.2	0.1	0.3
CCCCNC(=O)C1(C)CCN1C(=O)c1cc(-c2ccccc2)cs1 (stereo not drawn)	-1.3	-1.5	x	5.8	-2.2	x
O=C(CSc1nc2ccccc2c(=O)[nH]1)c1cccs1	-0.7	0.1	5.2	1.1	0.8	0.8
CCC(C)C(NC(N)=O)C(=O)Nc1ccc(C(=O)OC)cc1 (stereo not drawn)	-1.5	-0.6	-5.0	4.2	1.3	4.4*
O=C(CCn1c(=S)oc2ccccc21)NC1CCCCC1	5.3*	0.1	13.8	2.7	0.0	4.2
CC(Sc1n[nH]c(-c2cccs2)n1)C(=O)N1CCCC1 (stereo not drawn)	-0.8	2.6	x	0.4	-0.6	0.8
CCN=c1scc(-c2ccco2)n1/N=C/c1ccc(O)cc1	-1.2	1.0	-2.2	5.2	1.9	-0.4
Cc1ccccc1-c1nc2sc3c(c2c(=O)n1N)CCCC3	-1.1	-1.5	-1.3	-2.3	0.2	4.5*
O=C(O)COc1ccccc1C=NNC(=O)Cc1cc(=O)[nH][nH]1	0.3	-0.2	x	1.1	0.6	x
CCOC(=O)Cn1nc(-c2ccccc2)c2cnc3ccc(CC)cc3c21	-1.1	1.3	7.7	-1.9	1.0	0.1
Cc1ccc(Nc2ccc(C(=O)O)cc2N)cc1	1.1*	1.8	-13.5	6.8	2.6	x
CC(C)c1ccc(NC(=O)c2cccnc2)cc1	-0.4	4.9	11.0	8.1	2.8	1.4
Cc1ccc(OCC(=O)Nc2ccc(C(=O)Nc3ccccc3C(=O)O)cc2)cc1C	-0.2	0.3	x	10.7*	1.6	-1.2
Cc1sc(=NC(=O)c2ccco2)n(C)c1-c1ccc(F)cc1	0.5	5.3	-14.7	9.7	2.0	0.1
SMILES	ssDAF-12 act	hcDAF12 agonist	PolyA inhibitor	hgDAF-12 ag	DAX1 inh-1	DAX1 inh-2
O=C(N/N=C/c1cccnc1)c1cc(-c2ccc(Cl)cc2)nc2ccccc12	-1.3	1.1	-2.8	2.8	-0.1	5.6*
O=C(c1cc(-c2ccc(Cl)c(Cl)c2)on1)N1CCOCC1	0.0	1.5	0.9	3.1	1.0	1.5
Cc1ccc2cc(CCNC(=O)c3ccco3)c(=O)[nH]c2c1	-0.7	1.0	2.6	6.3	2.1	1.3
Cc1nn(C)c(C)c1NC(=O)CCl	1.2*	3.5	3.0	-6.9	-1.4	0.6
O=C(N/N=C1\CCc2ccccc21)c1ccccc1Cl	-0.3	3.0	7.0	11.9*	2.5	3.3
CCCN(C(=O)c1nc2nc(C)cc(C)n2n1)c1c(N)n(Cc2ccccc2)c(=O)[nH]c1=O	-1.4	-1.8	x	-0.6	3.8*	2.1
CCCCCCOc1ccc(C(CC(=O)NC)C(=O)O)cc1 (stereo not drawn)	-0.8	0.2	-16.2	-1.2	0.8	-1.6
O=C(NC1CC1)C1=C[C@H](c2c[nH]c3ccccc23)C[C@H](OCCCCO)O1	-0.3	1.1	-15.5	-0.3	0.4	1.1
Cc1ccc2nc(NCc3ccccc3)c(C=NCc3cccnc3)c(=O)n2c1	-1.0	-1.3	1.6	-1.9	-0.5	1.0
COc1ccc2c(CC(=O)N3CCc4ccccc43)coc2c1	0.5	5.8*	1.3	10.2	2.9	0.7
Cc1cc(C)c(S(=O)(=O)n2ccc3ccccc32)c(C)c1	1.7*	-1.3	8.0	0.9	0.6	-0.3
CN1[C@@H](Cc2ccccc2)COc2cc(N3CCCC3)ccc2S1(=O)=O	-1.6	-1.5	x	-3.8	-3.2	x
COCCN(C(=S)Nc1cccc(C)c1C)C(C)c1ccco1 (stereo not drawn)	-1.3	-0.6	-5.8	0.5	1.0	8.3*
CC(C)(C)c1ccc(-c2nnc(SCC(=O)Nc3ccc(S(=O)(=O)Nc4nccs4)cc3)n2-c2ccc(Cl)cc2)cc1	-1.0	-1.3	x	2.9	0.6	x
CCCCn1c(N)c(N(CC(C)C)C(=O)CCCn2c(=O)oc3ccccc32)c(=O)[nH]c1=O	-1.4	-1.3	-16.5	0.9	0.1	4.3*
CC(=O)N1CCCN(S(=O)(=O)c2ccc3c(c2)c(=O)n(C)c(=O)n3C)CC1	-1.0	2.1	x	1.4	1.5	x
CC(=O)Nc1ccc(CCc2nc3ccccc3[nH]2)cc1	-1.2	0.6	1.3	-2.1	0.4	0.5
CCC(CC)c1nnc(NC(=O)c2cc(-c3ccccc3)nc3ccccc23)s1	-1.5	-0.8	12.2	1.1	0.5	-0.5
COC(=O)c1sc(=S)n(Cc2ccccc2)c1C	-0.8	-0.7	-5.9	1.4	0.1	12.4*
Clc1cccc(-c2nc3c4ccccc4ccn3c2Cc2ccsc2)c1	3.3*	6.0*	x	10.4	2.2	x
Cc1ccc(N=CC=C2OC(C)(C)C(C)(C)O2)cc1	-1.5	5.7*	-3.9	3.8	-0.1	-0.7
